Assay outcomes: PubChem BioAssay, National Center for Advancing Translational Sciences (NCATS)
VACV Venus inh: vaccinia inhibition (Venus reporter); Potency, µM (doses to about 36.5 µM), without a hit: at the top dose activity change, negative = inhibition, most hits filed as inhibitors; hit rate 0.46% among 330,000; Vaccinia virus Venus reporter expression, fluorescence; calls by dose curve; tested in A549 cells; also: potency is read from the fitted curve at half-maximal effect; % is scaled to controls: 0 for no effect and ±100 for the full control effect; nearly all actives have a fitted effect of over 30% in size
Marburg entry inh: inhibitors of Marburg virus binding or cell entry | Marburg virus pseudotyped entry inhibition, cell reporter | Potency, µM (top dose mostly 37.8 µM), without a hit: top-dose activity change, negative = inhibition, most hits filed as inhibitors | hit rate 1.8% among 300,000 | AID 540276; calls by dose curve; tested in HEK293 cells; also: potency is read from the fitted curve at half-maximal effect; % is scaled to controls: 0 for no effect and ±100 for the full control effect
VACV mCherry inh: inhibitors of vaccinia virus infection (mCherry reporter signal) | Vaccinia virus mCherry reporter infection, fluorescence | Potency, µM (series often up to 36.5 µM), for inactives: at the highest dose activity change, negative = inhibition, most hits filed as inhibitors | hit rate 0.63% among 310,000; calls by dose curve; tested in A549 cells; also: potency is read from the fitted curve at half-maximal effect; % is scaled to controls: 0 for no effect and ±100 for the full control effect; nearly all actives have a fitted effect of over 35% in size
Shiga toxin inh: Shiga toxin inhibition | Vero cells, Shiga toxin protein synthesis inhibition reporter | inhibition, % at 38.7 µM | hit rate 9.2% among 290,000; in the data active = inhibition mostly above about 28%, no sharp cut-off; inactive = mostly below about 43%; also: 0% is about no effect
Lassa entry inh: inhibitors of Lassa virus binding or cell entry; hit rate 1.2% among 300,000; Lassa virus pseudotype entry inhibition, cell reporter; Potency, µM (series often up to 37.9 µM), without a hit: top-dose activity change, negative = inhibition, usual class: inhibitors; calls by dose curve; tested in HEK293 cells; also: potency is read from the fitted curve at half-maximal effect; % is scaled to controls: 0 for no effect and ±100 for the full control effect; nearly all actives have a fitted effect of over 50% in size
CHX counter: counter-screen hit for Shiga toxin inhibitors, cycloheximide; cell reporter, cycloheximide protein synthesis inhibition counterscreen; max response, %; hit rate 12% among 300,000; in the data active = max response mostly above about 13%, no sharp cut-off; inactive = mostly below about 14%; also: read at 38.3 µM for the half of the compounds with a filed dose; 0% is about no effect
* hit, by the source's call; i = inactive; u = inconclusive; x = no result given; + = active, no number; ! = not active in a repeat; [ ] = dose if it differs, or a comment. This is one part of a sample in which hits are shown more often than they occur.

SMILES | VACV Venus inh | Marburg entry inh | VACV mCherry inh | Shiga toxin inh | Lassa entry inh | CHX counter
Cc1ccc(S(=O)(=O)NCC(=O)N(c2ccccc2)C(C(=O)NCc2ccccc2)c2ccco2)cc1 (stereo unspecified) | u | 20µM* | -10.2% | -8.3 | u | 0.4
Cc1cc(NC(=O)c2ccc(COc3ccc(Cl)c(C)c3)o2)no1 | -5.3% | 1.7% | -14.3% | -3.9 | -36.4%[14.3 µM] | 7.5
CN1CCNC(=O)C1CC(=O)NCCc1ccccc1F (stereo unspecified) | -6.3% | -24.2%[46.1 µM] | i | 12.8 | 13.0%[46.1 µM] | -2.5
COc1cc(C)ccc1OCCOc1c(Cl)cc(Cl)cc1Cl | -29.5% | u | x | -20.2 | 3.1% | -5.0
CC(CCl)n1c(=O)c2ccccc2n1C(=O)c1ccccc1 (stereo unspecified) | -3.7% | x | -6.6% | x | x | x
N=C(N)SCc1ccccn1 | -3.8% | u | -17.9% | 3.5 | -24.4% | 7.3
Clc1ccc(-c2nsc(N3CCOCC3)n2)c(Cl)c1 | -7.2% | u | -21.5% | 72.0* | u | 33.8*
COc1ccc2cc(CN(CC3CCCO3)C(=O)Nc3ccccc3OC)c(=O)[nH]c2c1 (stereo unspecified) | -26.9% | u | u | -17.2 | x | 7.6
Cn1c(CNC(=O)c2ccc(F)cc2)cc2ccccc21 | x | x | x | -2.5 | x | 1.2
N#CC(C#N)=Cc1ccc(O)cc1 | x | x | x | +! | x | 19.8
CCc1ccc(NC(=O)CN2CCN(Cc3ccccc3)S2(=O)=O)cc1 | -9.8% | x | -13.1% | x | 12.2%[46.1 µM] | x
Cc1ccc(-c2cc(N)n(-c3ccccc3)n2)cc1 | x | 3.7% | x | 80.0* | 18.6% | 66.2*
CSCCC1NC(=O)N(CC(=O)Nc2ccc(-c3ccccc3)cc2)C1=O (stereo unspecified) | -22.9% | x | -18.9% | 65.5* | x | 20.9*
O=C(NCc1cccs1)C1CC(c2ccc(F)cc2)=NO1 (stereo unspecified) | -5.2% | 8.0%[46.1 µM] | -10.2% | 48.7* | -9.1% | 28.3*
CCOc1ccc(N/N=C(/C#N)C(N)=O)cc1 | -4.3% | 19.7% | -9.1% | 45.9* | 24.6% | 30.6*
CCn1cc(CNC(=O)NC2CCCCC2)c(C)n1 | -9.0% | u | -6.7% | 64.6* | 12.7% | 19.2*
CCn1c(C)cc(/C=C2/SC(=O)N(C(C)C(=O)OC)C2=O)c1C (stereo unspecified) | -5.8% | u | -28.4% | 106.3* | u | 48.3*
COc1cc(/C=C2\C(=N)N3N=CSC3=NC2=O)ccc1OS(=O)(=O)c1ccccc1 | -2.5% | u | -19.0% | 18.4 | 20.3%[46.1 µM] | 15.8*
O=C(CCc1ccccc1)Nc1cc2c(cc1C(=O)O)OCCCO2 | -3.7% | 3.2% | -3.1% | x | 4.8% | x
Cc1ccccc1C(=O)NC(=S)NCC(=O)c1ccccc1 | u | 2.5% | u | -14.7 | -11.6% | -3.0
COc1cccc2sc(N(C)c3ccccc3)nc12 | x | u | x | 86.2 | u | 61.5*
Cc1cccc2nc(CSc3nnc(N)s3)cn12 | -13.8% | 0.2%[46.1 µM] | -4.1% | 65.2* | 16.9% | 22.1*
CC1Cc2nc(SCC(=O)NCC3CCCO3)n(C)c(=O)c2S1 (stereo unspecified) | -9.8% | 10.4% | i | -4.5 | 2.0% | -3.3
CC1(C)[C@H]2CC[C@]1(C)[C@H](OC(=O)CC(=O)O)C2 | x | -1.7% | x | x | x | x
N#Cc1cc2c(nc1SCC(=O)Nc1ccc(Cl)cc1)C1CCN2CC1 | x | 0.0% | x | 74.4 | -8.4% | 22.8*
SMILES | VACV Venus inh | Marburg entry inh | VACV mCherry inh | Shiga toxin inh | Lassa entry inh | CHX counter
CN(C)c1ccc(NS(=O)(=O)c2cc3c4c(c2)CC(=O)N4CCC3)cc1 | x | x | x | 33.3 | x | 4.1
C=CCn1c(SCC(C)=O)nc2scc(-c3ccco3)c2c1=O | 3.2% | -25.5%[46.1 µM] | i | 2.9 | -1.4%[46.1 µM] | 0.9
COc1cccc(C(=O)Oc2ccc3ccc(=O)oc3c2)c1 | x | x | x | -4.1 | x | -1.9
COc1ccccc1CNc1ccc(-c2nc(-c3ccccn3)no2)cc1[N+](=O)[O-] | u | -15.6%[46.1 µM] | i | x | 24.9%[46.1 µM] | x
O=C(Nc1ccc(Cl)cc1Cl)c1cnn2c1NC(=C1CC1)C=C2C(F)F | -11.1% | x | -12.0% | x | x | x
C/C(=N/NC(=O)c1ccccn1)c1c[nH]c2ccccc12 | x | x | x | 92.3* | x | 56.0*
COc1cccc(NC(=O)Cn2nc(-c3ccncc3)ccc2=O)c1 | 3.5% | x | -12.0% | x | 6.7%[46.1 µM] | x
Cc1ccc(NC(=O)CN(C)C(=O)Cn2ncc(Cl)c(Cl)c2=O)cc1 | u | 5.01µM* | u | -32.1 | 15.8µM* | -9.5
CC[C@H](CC[C@@H](C)[C@H]1CC[C@H]2[C@@H]3CC=C4C[C@@H](O)CC[C@]4(C)[C@H]3CC[C@]12C)C(C)C | 0.0% | x | i | x | x | x
CC(C)(C)c1ccc(COn2c(=O)c(-c3ccco3)[n+]([O-])c3ccccc32)cc1 | x | u | x | 5.2 | -7.1% | 18.9*
CCCN(C(=O)c1ccc(N2CCCC2=O)cc1)C1CCS(=O)(=O)C1 (stereo unspecified) | 1.1% | 2.4% | -4.8% | x | 3.7% | x
O=C(CN1CCCc2ccccc21)N/N=C/c1ccccc1O | u | u | u | -11.6 | u | 6.8
O=C(/C=C/c1ccc([N+](=O)[O-])cc1)N1CCN(c2ccccc2F)CC1 | -5.3% | u | -6.2% | 46.0* | u | 14.9*
COc1ccc(C2CC(=O)c3c(O)cc(O)cc3O2)cc1O (stereo unspecified) | -4.7% | x | 13.7% | x | x | x
Cc1cccc(-n2nc(C)cc2N)c1 | x | 3.9% | x | -8.2 | -0.9% | 13.3
Cc1nn(-c2ccccc2)c(C)c1/C=N/O | u | 11.0% | x | 14.9 | 11.7% | 13.7*
COc1ccc2[nH]c3c(c2c1)CCn1c-3nc2ccccc2c1=O | 7.8% | u | -7.4% | 97.4* | -13.5% | 37.6*
O=C(CN1CCCCCC1)Nc1ccc(Br)cc1 | -18.6% | -20.9% | -23.9% | 40.1 | 20.8%[14.3 µM] | 24.4*
Cc1ccc(OCC(=O)Nc2ccc3c(c2)OC(F)(F)O3)c([N+](=O)[O-])n1 | -14.7% | u | i | -7.2 | -3.5% | -0.5
CC(O)CNc1ncnc2nc[nH]c12 (stereo unspecified) | x | 7.2% | x | 115.8 | -4.6% | 7.5
Cc1ccccc1C(=O)Nc1ccccc1OCc1cc(=O)n2ccccc2n1 | -18.4% | x | u | x | u | x
CCOC(=O)c1c(C)[nH]c(C(=O)OCc2ccc(F)cc2)c1C | -3.8% | u | -12.6% | 71.8* | u | 49.8*
CCCCn1c(SCC(=O)c2ccc3c(c2)OCCO3)nnc1-c1ccoc1C | -21.7% | 11.2µM* | -16.3% | -13.9 | -28.5% | -2.5
CCOc1ccc(CNC(=O)Nc2ccccc2)cc1 | -13.6% | u | -11.2% | 48.5* | u | 22.1*
S=C(NCc1ccccn1)Nc1ccccc1Cl | -4.8% | 30.2% | -14.9% | 12.8 | 23.4% | 26.5
CN(C)CCCNC(=O)C[C@H]1C[C@H](C(=O)N2CCOCC2)[C@@]2(CCC3CCCC3)c3[nH]c4cc(-c5ccco5)ccc4c3CCN2C1=O | 12.6µM* | x | u | x | x | x
Cn1cccc1/C=C1\SC(=Nc2ccccc2)NC1=O | x | x | x | 85.4* | x | 44.3*
Cc1cc(=O)n2nc(N(C)CC(=O)NCc3ccccc3C)sc2n1 | -9.5% | 21.6%[46.1 µM] | -4.4% | x | 10.6%[46.1 µM] | x
CCOc1ccc(Nc2nc(-c3sc(N)nc3C)cs2)cc1 | -5.8% | u | -13.2% | 14.2 | -1.6%[46.1 µM] | 13.7*
Cc1csc2nc(CNC(=O)C3CCCCC3)cn12 | 7.1% | x | -8.8% | 9.8 | x | 13.1*
